According to the supplement of paper PMC8728848:
About 410 targets per protein were measured; listed, in parts, are those with the strongest signals and a random draw of the rest.

Assays:
Assay in all cases: glycan array binding signal (z-score within array); higher = stronger binding
Conditions in all cases: glycan notation: IUPAC condensed, linker removed
[1] = target: Neu5Ac(a2-3)Gal(b1-3)GalNAc
In short: (§1)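 Negative Z-scores can be read as non-binding. The Z-score is calculated within each array and then averaged across arrays of one protein sequence at different concentrations or buffers and across linkers. Arrays, 3228 in all, were curated from the Consortium for Functional Glycomics database and kept only where the protein sequence was available.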

[2] = target: Neu5Ac(a2-3)Gal(b1-3)GalNAc(b1-4)[Neu5Ac(a2-8)Neu5Ac(a2-3)]Gal(b1-4)Glc
In short: as §1

[3] = target: Neu5Ac(a2-3)Gal(b1-4)GlcNAc(b1-3)Gal(b1-4)GlcNAc(b1-3)Gal(b1-4)GlcNAc
In short: as §1

[4] = target: Neu5Ac(a2-3)Gal(b1-4)GlcNAc(b1-6)[Gal(b1-3)]GalNAc
In short: as §1

[5] = target: Neu5Ac(a2-3)Gal6S(b1-4)GlcNAc
In short: as §1

[6] = target: Neu5Ac(a2-3)[GalNAc(b1-4)]Gal(b1-4)GlcNAc
In short: as §1

[7] = target: Neu5Ac(a2-3)[GalNAc(b1-4)]Gal(b1-4)GlcNAc(b1-3)GalNAc
In short: as §1

[8] = target: Neu5Ac(a2-6)Gal(b1-4)GlcNAc(b1-2)[Neu5Ac(a2-6)Gal(b1-4)GlcNAc(b1-6)]Man(a1-6)[Neu5Ac(a2-6)Gal(b1-4)GlcNAc(b1-2)Man(a1-3)][GlcNAc(b1-4)]Man(b1-4)GlcNAc(b1-4)GlcNAc
In short: as §1

[9] = target: Neu5Ac(a2-6)Gal(b1-4)GlcNAc(b1-3)Gal(b1-4)GlcNAc(b1-3)Gal(b1-4)GlcNAc(b1-2)Man(a1-3)[Neu5Ac(a2-6)Gal(b1-4)GlcNAc(b1-3)Gal(b1-4)GlcNAc(b1-3)Gal(b1-4)GlcNAc(b1-2)Man(a1-6)]GalNAc
In short: as §1

[10] = target: Neu5Ac(a2-6)GalNAc
In short: as §1

[11] = target: Neu5Ac(a2-6)GalNAc(b1-4)GlcNAc
In short: as §1

[12] = target: Neu5Ac(a2-8)Neu5Ac(a2-3)[Gal(b1-3)GalNAc(b1-4)]Gal(b1-4)Glc
In short: as §1

[13] = target: Neu5Ac(b2-6)Gal(b1-4)GlcNAc
In short: as §1

[14] = target: Neu5Gc(a2-6)GalNAc
In short: as §1

[15] = target: Fuc(a1-2)Gal(b1-4)GlcNAc(b1-3)Gal(b1-4)GlcNAc
In short: as §1

[16] = target: Fuc(a1-2)Gal(b1-4)GlcNAc(b1-3)Gal(b1-4)GlcNAc(b1-2)Man(a1-3)[Fuc(a1-2)Gal(b1-4)GlcNAc(b1-3)Gal(b1-4)GlcNAc(b1-2)Man(a1-6)]Man(b1-4)GlcNAc(b1-4)GlcNAc
In short: as §1

[17] = target: Fuc(a1-2)[Gal(a1-3)]Gal(b1-3)GlcNAc
In short: as §1

[18] = target: Fuc(a1-3)[Gal3S(b1-4)]Glc
In short: as §1

[19] = target: Gal(a1-3)Gal(b1-3)GlcNAc
In short: as §1

[20] = target: Gal(a1-3)Gal(b1-4)Glc
In short: as §1

[21] = target: Gal(a1-3)Gal(b1-4)GlcNAc(b1-6)GalNAc
In short: as §1

[22] = target: Gal(b1-3)GlcNAc(a1-3)Gal(b1-4)GlcNAc
In short: as §1

[23] = target: Gal(b1-3)GlcNAc(b1-3)Gal(b1-4)GlcNAc(b1-3)Gal(b1-4)GlcNAc(b1-2)[Gal(b1-3)GlcNAc(b1-3)Gal(b1-4)GlcNAc(b1-3)Gal(b1-4)GlcNAc(b1-6)]Man(a1-6)[Gal(b1-3)GlcNAc(b1-3)Gal(b1-4)GlcNAc(b1-3)Gal(b1-4)GlcNAc(b1-2)Man(a1-3)]Man(b1-4)GlcNAc(b1-4)[Fuc(a1-6)]GlcNAc
In short: as §1

[24] = target: Gal(b1-3)[Fuc(a1-4)]GlcNAc(b1-2)Man
In short: as §1

[25] = target: Gal(b1-3)[Fuc(a1-4)]GlcNAc(b1-3)Gal(b1-3)[Fuc(a1-4)]GlcNAc
In short: as §1

[26] = target: Gal(b1-4)GalNAc(a1-3)[Fuc(a1-2)]Gal(b1-4)GlcNAc
In short: as §1

[27] = target: Gal(b1-4)GalNAc(b1-3)[Fuc(a1-2)]Gal(b1-4)GlcNAc
In short: as §1

[28] = target: Gal(b1-4)GlcNAc(b1-3)Gal(b1-4)GlcNAc(b1-3)Gal(b1-4)GlcNAc(b1-3)Gal(b1-4)GlcNAc(b1-2)[Gal(b1-4)GlcNAc(b1-3)Gal(b1-4)GlcNAc(b1-3)Gal(b1-4)GlcNAc(b1-3)Gal(b1-4)GlcNAc(b1-6)]Man(a1-6)[Gal(b1-4)GlcNAc(b1-3)Gal(b1-4)GlcNAc(b1-3)Gal(b1-4)GlcNAc(b1-3)Gal(b1-4)GlcNAc(b1-2)Man(a1-3)]Man(b1-4)GlcNAc(b1-4)[Fuc(a1-6)]GlcNAc
In short: as §1

[29] = target: Gal(b1-4)GlcNAc(b1-3)Gal(b1-4)GlcNAc(b1-3)[Gal(b1-4)GlcNAc(b1-3)Gal(b1-4)GlcNAc(b1-6)]GalNAc
In short: as §1

[30] = target: Gal3S(b1-4)[Fuc(a1-3)]GlcNAc6S
In short: as §1

[31] = target: GalNAc(b1-3)Gal
In short: as §1

[32] = target: GalNAc(b1-4)Gal(b1-4)Glc
In short: as §1

[33] = target: GalNAc3S(b1-4)[Fuc(a1-3)]GlcNAc
In short: as §1

[34] = target: GalNAc4S6S(b1-4)GlcNAc
In short: as §1

[35] = target: Glc(a1-4)Glc
In short: as §1

[36] = target: Glc(a1-6)Glc(a1-6)Glc(a1-6)Glc
In short: as §1

[37] = target: GlcNAc(a1-3)Gal(b1-4)GlcNAc
In short: as §1

[38] = target: GlcNAc(a1-4)Gal(b1-4)GlcNAc(b1-3)Gal(b1-4)GlcNAc(b1-3)Gal(b1-4)GlcNAc
In short: as §1

[39] = target: GlcNAc(b1-3)Gal(b1-4)GlcNAc(b1-2)Man(a1-3)[GlcNAc(b1-3)Gal(b1-4)GlcNAc(b1-2)Man(a1-6)]Man(b1-4)GlcNAc(b1-4)GlcNAc
In short: as §1

[40] = target: GlcNAc(b1-3)Gal(b1-4)GlcNAc(b1-2)[GlcNAc(b1-3)Gal(b1-4)GlcNAc(b1-6)]Man(a1-6)[GlcNAc(b1-3)Gal(b1-4)GlcNAc(b1-2)Man(a1-3)]Man(b1-4)GlcNAc(b1-4)GlcNAc
In short: as §1

[41] = target: GlcNAc(b1-3)Gal(b1-4)GlcNAc(b1-3)Gal(b1-4)GlcNAc(b1-3)Gal(b1-4)GlcNAc(b1-2)[GlcNAc(b1-3)Gal(b1-4)GlcNAc(b1-3)Gal(b1-4)GlcNAc(b1-3)Gal(b1-4)GlcNAc(b1-6)]Man(a1-6)[GlcNAc(b1-3)Gal(b1-4)GlcNAc(b1-3)Gal(b1-4)GlcNAc(b1-3)Gal(b1-4)GlcNAc(b1-2)Man(a1-3)]Man(b1-4)GlcNAc(b1-4)[Fuc(a1-6)]GlcNAc
In short: as §1

[42] = target: GlcNAc(b1-4)GlcNAc(b1-4)GlcNAc
In short: as §1

[43] = target: GlcNAc(b1-4)GlcNAc(b1-4)GlcNAc(b1-4)GlcNAc(b1-4)GlcNAc(b1-4)GlcNAc
In short: as §1

[44] = target: GlcNAc(b1-6)Gal(b1-4)GlcNAc
In short: as §1

B1: pilr alpha (protein)
chain: MLYGVTQPKHLSASMGGSVEIPFSFYYPWELATAPDVRISWRRGHFHRQSFYSTRPPSIHKDYVNRLFLNWTEGQKSGFLRISNLQKQDQSVYFCRVELDTRSSGRQQWQSIEGTKLSIT
glycan array binding signal (z-score) [1]: -0.231 | glycan array binding signal (z-score) [2]: -0.149 | glycan array binding signal (z-score) [3]: -0.173 | glycan array binding signal (z-score) [4]: -0.533 | glycan array binding signal (z-score) [5]: -0.007 | glycan array binding signal (z-score) [6]: -0.65 | glycan array binding signal (z-score) [7]: 0.118 | glycan array binding signal (z-score) [8]: 0.09 | glycan array binding signal (z-score) [9]: 1.89 | glycan array binding signal (z-score) [10]: -0.546 | glycan array binding signal (z-score) [11]: -0.492 | glycan array binding signal (z-score) [12]: -0.167 | glycan array binding signal (z-score) [13]: -0.768 | glycan array binding signal (z-score) [14]: -0.353

B2: EULS2 M3 (Oryza sativa) (protein)
chain: MVYCRANPNYAMTARNGAVVLAPANPKDEYQHWIKDMRWSTSIKDEEGYPAFALVNKATGQAIKHSLGQSHPVRLVPYNPEVMDESVLWTESRDVGNGFRCIRMVNNIYLNFDAFHGDKYHGGVRDGTDIVLWKLCEGDSLRWKIQPYYILEQKLISEEDLNSAVDHHHHHH
glycan array binding signal (z-score) [15]: 0.227 | glycan array binding signal (z-score) [16]: 0.177 | glycan array binding signal (z-score) [17]: 1.44 | glycan array binding signal (z-score) [18]: 0.485 | glycan array binding signal (z-score) [19]: 8.25 | glycan array binding signal (z-score) [20]: 0.227 | glycan array binding signal (z-score) [21]: -0.929 | glycan array binding signal (z-score) [22]: 2.02 | glycan array binding signal (z-score) [23]: 1.66 | glycan array binding signal (z-score) [24]: 1.17 | glycan array binding signal (z-score) [25]: 2.13 | glycan array binding signal (z-score) [26]: -0.34 | glycan array binding signal (z-score) [27]: -0.158 | glycan array binding signal (z-score) [28]: 0.461 | glycan array binding signal (z-score) [29]: 0.234 | glycan array binding signal (z-score) [30]: 2.11 | glycan array binding signal (z-score) [31]: 2.46 | glycan array binding signal (z-score) [32]: 0.053 | glycan array binding signal (z-score) [33]: -0.623 | glycan array binding signal (z-score) [34]: 0.056 | glycan array binding signal (z-score) [35]: 0.668 | glycan array binding signal (z-score) [36]: 1.67 | glycan array binding signal (z-score) [37]: -0.405 | glycan array binding signal (z-score) [38]: -0.139 | glycan array binding signal (z-score) [39]: -0.171 | glycan array binding signal (z-score) [40]: 0.562 | glycan array binding signal (z-score) [41]: 0.306 | glycan array binding signal (z-score) [42]: -0.413 | glycan array binding signal (z-score) [43]: -0.977 | glycan array binding signal (z-score) [44]: 1.64
